The nature of assay [1]: Primary qHTS for inhibitors of nuclear receptor binding SET domain protein 2 (NSD2) in an isogenic RCH-ACV NSD2 p.E1099K mutant (9B) (AID 1645876).
The nature of assay [2]: Primary qHTS for inhibitors of nuclear receptor binding SET domain protein 2 (NSD2) in an RCH-ACV wild type WT cells (2C) (AID 1645877).

Records with an inconclusive call do not appear. A call without a number means that no potency is given here. Activity calls are given as the source filed them. Calls come from the whole dose curve; as a rule, active = well fitted curve in the direction sought with a large enough effect; inconclusive = small, poorly fitted or top-dose-only effect, or another doubt; inactive = no such curve, though single readings can be large; an effect the other way counts as inactive or inconclusive.
Note: nearly all actives have a fitted effect of over 70% in size.

Consider `CC(C)C(=O)O[C@@H]1[C@@H](O)[C@@H](O[C@H]2O[C@H](CO)[C@@H](O)[C@H](O)[C@H]2O)O[C@H](CO)[C@H]1O`, for which the Potency result in assay [1] and in assay [2] was “inactive” throughout.

`COc1cc(/C=C/C(=O)O[C@H]2[C@H](O)[C@@H](CO)O[C@@]2(CO)O[C@H]2O[C@H](COC(=O)c3ccc(O)cc3)[C@@H](O)[C@H](O)[C@H]2O)cc(OC)c1OC`: the Potency entry in assay [1] and in assay [2] was “inactive” each time.

On to `C/C(=C/CO)CC[C@@H]1[C@@]2(C)CCC[C@](C)(C(=O)O)C2CC[C@@]1(C)O` (stereo partly specified), for which the Potency entry in assay [1] and in assay [2] was “inactive” each time.

The values above are taken from PubChem BioAssay (NCATS).
